The panel holds about 83,000 compounds, 20% with a hit somewhere; the sample as a whole holds those more often.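 Compound tested at a single concentration for 48 hours in 96-well plates; a percent growth value below 10 was scored as active.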 Unmarked numbers belong to inactive results. Calls of active or inactive are those of the source.

The subject of this test is MDA-MB-468 breast. Briefly: NCI-60 one-dose screen, 48 h (100 = growth as untreated, 0 = no growth, -100 = all killed). The note with it: 10 µM unless noted.
For the molecule `CC(=O)Nc1ccc(/C=N/N2CCCCCC2)cc1`, the growth was 98.6%. As for `CCc1ccc(-c2ccc(NC3CCCCCC3)nn2)cc1S(N)(=O)=O`, the growth is 102%. With `CN1CCN(c2nc(-c3cnc4ccccc4n3)cc3ccccc23)CC1`, the growth is 9.21% (active). As to `COc1cc(-c2nc(SC(C)C)nc(Nc3ccccc3C)c2C#N)cc(OC)c1OC`, the growth is 111%. For `COC(=O)/C(CCC=C(C)C)=C1\[C@@H](OC(C)=O)C[C@@]2(C)[C@H]1C[C@@H](O)[C@H]1[C@@]3(C)CC[C@H](NCc4ccccc4)[C@@H](C)[C@@H]3CC[C@@]12C`, the growth was 76.8%. As for `O=C(CI)NCCNc1cccc2c(S(=O)(=O)O)cccc12`, the growth is 100%. Regarding `O=S(=O)(Nc1ccc2ccccc2c1)c1ccc(-c2cnc(C3CC3)o2)cc1`, the growth is 6.05% (active). Regarding `C#CCn1cc(/C=N/Nc2nc(-c3ccc(Br)cc3)cs2)c2ccccc21`, the growth is 105%.

For `OCCN1CCCCCCC1`, the growth is 101%. For `CC(C)=CC/C=C(/C)[C@H]1CC[C@]2(C)[C@@H]1CC[C@@H]1[C@@]3(C)CC/C(=N/O)C(C)(C)[C@@H]3CC[C@]12C`, the growth is 47.7% [100 µM]. `C[C@]12CC[C@@H]3c4ccc(OCC(=O)O)cc4CC[C@H]3[C@@H]1CCC2=O`: the growth is 113%.

As for `Cn1cc(-c2nonc2-c2cn(C)c3ccccc23)c2ccccc21`, the growth is 30.3%. With `N#C/C(=C\NC(=S)N=Nc1c(O)[nH]c2ccccc12)c1nc2ccccc2s1`, the growth was 79.8%. To `O/N=C1\c2ccccc2-c2ccc(Br)cc21` belongs 108%.

Values taken from PubChem BioAssay (NCI).
